Assay results published in PubChem BioAssay (EPA / NIEHS).
Where “and” joins values, the source holds several entries; their conditions need not be identical. Identical values can stand only once. Inconclusive results are not listed. Some compounds were tested as several samples or in several runs, with calls that do not always agree. Calls of active or inactive are those of the source. Rule for the calls, unless noted: active = hit-call score of the fitted dose curve at least 0.9, where 1 is the maximum; inactive = score below 0.9.

Experiments:
[1] = ATG_NFI_CIS: Attagene CIS-FACTORIAL HepG2 Assay for human Nuclear Factor I (NFI) (AID 2282989); conditions: HepG2 cis-regulatory reporter, NFI response element transcription; actives raise or lower the signal
Procedure, shortened: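 Multiplexed cis-reporter system in human HepG2 cells reports native TF activity as reporter mRNA induction 24 h post-dose. Fragments labelled with 6-FAM, HpaI-digested and resolved by capillary electrophoresis; activity fitted both directions versus DMSO.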

[2] = target: Myc proto-oncogene protein (Homo sapiens) (UniProt P01106); assay: ATG_Myc_CIS: Attagene CIS-FACTORIAL HepG2 Assay for human Myelocytomatosis (Myc) Proto-Oncogene Transcription Factor (AID 2282990); conditions: HepG2, Attagene cis-reporter transcription factor activity; actives raise or lower the signal
Procedure, shortened: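 DMSO-normalised, bidirectionally fitted reporter mRNA signal. HepG2 cells transfected with cis reporter constructs, treated 24 h; transcripts detected by RT-PCR, 6-FAM primer extension and CE.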

[3] = ATG_NF_kB_CIS: Attagene CIS-FACTORIAL HepG2 Assay for human Nuclear Factor Kappa B (NF-kB) (AID 2282991); conditions: HepG2 Attagene cis-factorial NF-kB reporter mRNA; actives raise or lower the signal
Procedure, shortened: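 Multiplexed cis-reporter assay in transiently transfected HepG2. 24 h treatment; RNA isolated, RT-PCR, labelled fragments resolved by CE. DMSO baseline.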

[4] = ATG_NRF2_ARE_CIS: Attagene CIS-FACTORIAL HepG2 Assay for human Nuclear Factor Erythroid 2 Related Factor 2 (NFR2) response to Antioxidant Response Elements (ARE) (AID 2282992); conditions: HepG2 Attagene ARE/NRF2 reporter, transcription factor activity; actives raise or lower the signal;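 for AC50: reporter mRNA level measured by RT-PCR and capillary electrophoresis fluorescence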
Procedure, shortened: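 Endogenous transcription factor activity in human liver HepG2 cells is tracked via a cis-element-driven reporter within a multiplexed set. mRNA induction is read by RT-PCR and capillary electrophoresis after 24 h, with DMSO as baseline.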

[5] = ATG_Oct_MLP_CIS: Attagene CIS-FACTORIAL HepG2 Assay for human Octamer-Binding Transcription Factor (Oct) (AID 2282993); conditions: HepG2 Attagene cis-factorial Oct reporter, mRNA; actives raise or lower the signal
Procedure, shortened: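 After 24 h compound exposure, transfected HepG2 cells were lysed for total RNA; reporter-specific cDNA was PCR-amplified, fluorescently labelled and sized by capillary electrophoresis. Bidirectional curve fitting used DMSO as baseline.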

[6] = target: Cellular tumor antigen p53 (Homo sapiens) (UniProt P04637); assay: ATG_p53_CIS: Attagene CIS-FACTORIAL HepG2 Assay for human p53 Transcription Factor (AID 2282994); conditions: HepG2 p53 cis-element reporter, Attagene mRNA; actives raise or lower the signal
Procedure, shortened: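 Steps: transfect HepG2 with multiplexed cis reporter constructs; dose chemicals 24 h; extract RNA, reverse-transcribe, PCR-amplify reporter sequences; FAM-label, HpaI-digest, resolve fragments by CE. Activity fitted both directions relative to DMSO.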

[7] = target: human Peroxisome Proliferator-activated Receptor alpha (PPARa), PPARA (gene 5465) (UniProt Q07869); assay: ATG_PPARa_TRANS: Attagene TRANS-FACTORIAL HepG2 Assay for human Peroxisome Proliferator-activated Receptor alpha (PPARa) (AID 2283001; active = hit-call score of the fitted dose curve at least 0.9, where 1 is the maximum;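 for AC50: potency for gain of reporter signal over DMSO so agonist or activator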)
Procedure, shortened: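 Exposure: 24 h, transiently transfected HepG2 cells. Endpoint: GAL4-UAS reporter mRNA, RT-PCR with capillary electrophoresis fluorescence. Baseline: DMSO; increases fitted.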

[8] = BSK_3C_TissueFactor: BioMAP Diversity Plus: 3C Assay for Tissue Factor Biomarker Activity (AID 2282997); conditions: BioMAP 3C HUVEC, tissue factor biomarker readout; actives raise or lower the signal
Procedure, shortened: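 HUVEC, 3C system, 24 h post-dose; Tissue Factor by ELISA; bidirectional fit vs DMSO baseline.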

[9] = BSK_3C_uPAR: BioMAP Diversity Plus: 3C Assay for Urokinase-type plasminogen activator receptor (uPAR) Biomarker Activity (AID 2282998); conditions: BioMAP 3C HUVEC, uPAR biomarker ELISA; actives raise or lower the signal
Procedure, shortened: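 Values derive from bidirectional curve fitting relative to DMSO, which served as baseline of activity. uPAR was measured by ELISA in human umbilical vein endothelial primary cultures 24 h after compound addition.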

[10] = BSK_4H_Eotaxin3: BioMAP Diversity Plus: 4H Assay for Eotaxin 3 Biomarker Activity (AID 2283000); conditions: primary human endothelial cells (HUVEC); actives raise or lower the signal;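 for outcome: CCL26 protein level quantified by ELISA in parallel with SRB cytotoxicity check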
Procedure, shortened: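 Readout is Eotaxin-3 (CCL26) level by ELISA in primary human umbilical vein endothelial cells harvested 24 h after chemical exposure; activity fitted in both directions against DMSO control.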

Myc proto-oncogene protein (Homo sapiens), sequence (P01106 whole entry, looked up): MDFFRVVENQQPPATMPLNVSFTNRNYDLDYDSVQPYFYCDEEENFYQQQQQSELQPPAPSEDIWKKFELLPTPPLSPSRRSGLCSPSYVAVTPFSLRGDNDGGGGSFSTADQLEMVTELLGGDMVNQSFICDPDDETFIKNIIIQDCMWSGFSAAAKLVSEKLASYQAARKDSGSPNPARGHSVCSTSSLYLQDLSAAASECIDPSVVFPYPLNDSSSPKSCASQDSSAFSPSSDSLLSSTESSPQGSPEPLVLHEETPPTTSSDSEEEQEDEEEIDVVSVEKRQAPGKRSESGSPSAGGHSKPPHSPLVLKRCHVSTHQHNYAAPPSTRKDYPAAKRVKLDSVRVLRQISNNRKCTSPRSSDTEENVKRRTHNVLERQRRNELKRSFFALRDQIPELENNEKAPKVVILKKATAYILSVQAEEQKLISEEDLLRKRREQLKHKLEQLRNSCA
Cellular tumor antigen p53 (Homo sapiens), sequence (P04637 whole entry, looked up, the tested form may be a part): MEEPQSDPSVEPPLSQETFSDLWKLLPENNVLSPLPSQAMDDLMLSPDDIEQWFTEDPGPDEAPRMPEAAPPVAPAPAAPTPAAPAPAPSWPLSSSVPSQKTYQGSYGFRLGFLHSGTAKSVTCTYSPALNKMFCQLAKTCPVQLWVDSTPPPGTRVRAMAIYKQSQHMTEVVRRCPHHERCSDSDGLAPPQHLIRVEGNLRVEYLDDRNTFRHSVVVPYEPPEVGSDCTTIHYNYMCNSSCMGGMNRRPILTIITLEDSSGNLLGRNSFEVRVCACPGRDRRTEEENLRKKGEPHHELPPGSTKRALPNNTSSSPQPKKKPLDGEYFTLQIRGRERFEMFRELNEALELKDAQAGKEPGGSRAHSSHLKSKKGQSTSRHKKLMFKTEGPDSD
human Peroxisome Proliferator-activated Receptor alpha (PPARa), PPARA (gene 5465), sequence (Q07869 whole entry, looked up, the tested form may be a part): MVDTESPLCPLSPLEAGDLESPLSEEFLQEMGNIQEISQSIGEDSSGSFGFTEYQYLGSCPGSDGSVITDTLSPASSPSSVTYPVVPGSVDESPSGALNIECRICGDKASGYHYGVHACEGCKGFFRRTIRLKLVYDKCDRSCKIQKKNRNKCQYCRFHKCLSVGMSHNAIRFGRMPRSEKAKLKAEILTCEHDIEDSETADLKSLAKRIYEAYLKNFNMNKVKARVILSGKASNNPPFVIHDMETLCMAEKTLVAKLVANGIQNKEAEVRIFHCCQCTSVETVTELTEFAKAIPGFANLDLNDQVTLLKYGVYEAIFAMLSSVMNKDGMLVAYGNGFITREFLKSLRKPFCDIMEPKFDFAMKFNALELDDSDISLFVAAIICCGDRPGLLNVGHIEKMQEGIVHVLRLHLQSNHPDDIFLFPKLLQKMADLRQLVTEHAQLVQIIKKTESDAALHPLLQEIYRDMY

OCCc1ccncc1
outcome [1]: inactive | outcome [2]: inactive | outcome [3]: inactive | outcome [4]: inactive | outcome [5]: inactive

O=C(Oc1ccccc1)c1ccc2ccccc2c1O
outcome [1]: inactive | outcome [2]: inactive | AC50 [3]: 100 µM (active) | AC50 [4]: 18.3 µM (active) | AC50 [5]: 49 µM (active) | outcome [6]: inactive

c1cc(N(CC2CO2)CC2CO2)ccc1OCC1CO1 (stereo not given)
AC50 [1]: 27 µM (active) | AC50 [2]: 163 µM (active) | AC50 [3]: 48.4 µM (active) | AC50 [4]: 25.4 µM (active) | AC50 [5]: 20.3 µM (active)

O=C(C(Cl)Cl)N1CCOC12CCCCC2
outcome [1]: inactive | AC50 [2]: 8.87 µM (active) | outcome [3]: inactive | AC50 [4]: 7.52 µM (active) | outcome [5]: inactive | outcome [6]: inactive

CCCCCCCCCCc1ccccc1
outcome [1]: inactive | outcome [2]: inactive | outcome [3]: inactive | outcome [4]: inactive | AC50 [5]: 53.6 µM (active) | outcome [6]: inactive

NCCCN1CCN(CCCN)CC1
outcome [1]: inactive | outcome [2]: inactive | outcome [3]: inactive | AC50 [4]: 81.2 µM (active) | outcome [5]: inactive | outcome [6]: inactive

Cn1c([N+](=O)[O-])cnc1COC(N)=O
outcome [1]: inactive | outcome [2]: inactive | outcome [3]: inactive | outcome [4]: inactive | outcome [5]: inactive | outcome [6]: inactive

CC(C)CCCC(C)CC=O (stereo not given)
outcome [1]: inactive | outcome [2]: inactive | outcome [3]: inactive | outcome [4]: inactive | outcome [5]: inactive | outcome [6]: inactive | AC50 [7]: 45.8 µM (active)

O=S(=O)(O)c1cc(S(=O)(=O)O)c2ccc3c(S(=O)(=O)O)cc(S(=O)(=O)O)c4ccc1c2c43
outcome [1]: inactive | outcome [2]: inactive | outcome [3]: inactive | outcome [4]: inactive | outcome [5]: inactive | outcome [6]: inactive

CC(C)=CCC[C@H](C)CCO
outcome [1]: inactive | outcome [2]: inactive | outcome [3]: inactive | outcome [4]: inactive | outcome [5]: inactive | outcome [6]: inactive

C=CCCCCCCCCC(=O)OCCCC
outcome [1]: inactive | outcome [2]: inactive | outcome [3]: inactive | outcome [4]: inactive | outcome [5]: inactive | outcome [6]: inactive | outcome [7]: inactive

O=C(Cl)c1cc(C(=O)Cl)cc(C(=O)Cl)c1
outcome [1]: inactive | outcome [2]: inactive | outcome [3]: inactive | AC50 [4]: 158 µM (active) | outcome [5]: inactive | outcome [6]: inactive | AC50 [8]: 12.2 µM (active) | AC50 [9]: 10.2 µM (active) | AC50 [10]: 25.8 µM (active)

O=C(C=Cc1ccccc1)OCc1ccccc1
outcome [1]: inactive | outcome [2]: inactive | outcome [3]: inactive | AC50 [4]: 34.4 µM (active) | outcome [5]: inactive | outcome [6]: inactive | outcome [7]: inactive

CCCC(=O)OCc1ccccc1
outcome [1]: inactive | outcome [2]: inactive | outcome [3]: inactive | outcome [4]: inactive | outcome [5]: inactive | outcome [6]: inactive

CCO[Si](C)(OCC)OCC
outcome [1]: inactive | outcome [2]: inactive | outcome [3]: inactive | outcome [4]: inactive | outcome [5]: inactive | outcome [6]: inactive | outcome [8]: inactive | outcome [9]: inactive | outcome [10]: inactive

CCOC(=O)c1ccccc1C(=C1C=C(Br)C(=O)C(Br)=C1)c1cc(Br)c(O)c(Br)c1
AC50 [1]: 22.4 µM (active) | outcome [2]: inactive | AC50 [3]: 43 µM (active) | outcome [4]: inactive | AC50 [5]: 53.1 µM (active) | AC50 [6]: 48.3 µM (active) | AC50 [8]: 18.6 µM (active) and 9.69 µM (active) | AC50 [9]: 20 µM (active) and 17.9 µM (active) | AC50 [10]: 22.7 µM (active) and 23 µM (active)

CC(=O)NS(=O)(=O)c1ccc(N)cc1
outcome [1]: inactive | outcome [2]: inactive | outcome [3]: inactive | outcome [4]: inactive | outcome [5]: inactive | outcome [6]: inactive | outcome [7]: inactive

CCOc1nc(F)cc2nc(S(=O)(=O)Nc3c(Cl)cccc3C(=O)OC)nn12
outcome [1]: inactive | outcome [2]: inactive | outcome [3]: inactive | AC50 [4]: 27 µM (active) | outcome [5]: inactive | outcome [6]: inactive | outcome [8]: inactive | outcome [9]: inactive | outcome [10]: inactive | outcome [7]: inactive

N#[N+]c1ccc2c(S(=O)(=O)[O-])cccc2c1O
outcome [1]: inactive | outcome [2]: inactive | outcome [3]: inactive | outcome [4]: inactive | outcome [5]: inactive | outcome [6]: inactive | outcome [8]: inactive | outcome [9]: inactive | outcome [10]: inactive | outcome [7]: inactive

Cc1ccc2c(c1)C(=O)c1ccccc1C2=O
outcome [1]: inactive | outcome [2]: inactive | AC50 [3]: 6.48 µM (active) | AC50 [4]: 10.5 µM (active) | outcome [5]: inactive | outcome [6]: inactive

O=C(c1ccc(O)cc1)c1ccc(O)cc1O
outcome [1]: inactive | outcome [2]: inactive | outcome [3]: inactive | AC50 [4]: 100 µM (active) | outcome [5]: inactive | AC50 [6]: 100 µM (active) | outcome [8]: inactive | AC50 [9]: 15.9 µM (active) | outcome [9]: inactive | AC50 [10]: 13.9 µM (active) and 20 µM (active) | outcome [7]: inactive

C=C(C)CCO
outcome [1]: inactive | outcome [2]: inactive | outcome [3]: inactive | outcome [4]: inactive | outcome [5]: inactive | outcome [6]: inactive

C=CCOc1c(Br)cc(Br)cc1Br
outcome [1]: inactive | outcome [2]: inactive | outcome [3]: inactive | outcome [4]: inactive | outcome [5]: inactive | outcome [6]: inactive | AC50 [8]: 13.7 µM (active) | AC50 [9]: 5.76 µM (active) | AC50 [10]: 29.3 µM (active)

C=CC(=O)NC(C)(C)CS(=O)(=O)O
outcome [1]: inactive | outcome [2]: inactive | outcome [3]: inactive | outcome [4]: inactive | outcome [5]: inactive | outcome [6]: inactive

O=C1CCCN1CCO
outcome [1]: inactive | outcome [2]: inactive | outcome [3]: inactive | outcome [4]: inactive | outcome [5]: inactive | outcome [6]: inactive | outcome [8]: inactive | outcome [9]: inactive | outcome [10]: inactive

CCCCC/C=C\C/C=C\CCCCCCCC(=O)OC
outcome [1]: inactive | outcome [2]: inactive | AC50 [3]: 37 µM (active) | AC50 [4]: 32.5 µM (active) | outcome [5]: inactive | AC50 [6]: 180 µM (active) | AC50 [8]: 20 µM (active) | AC50 [9]: 33.7 µM (active) | AC50 [10]: 34 µM (active) | AC50 [7]: 32 µM (active)

C=CC(=O)OCC(Br)CBr (stereo not given)
AC50 [1]: 163 µM (active) | outcome [2]: inactive | AC50 [3]: 56.6 µM (active) | AC50 [4]: 24.8 µM (active) | outcome [5]: inactive | AC50 [6]: 165 µM (active) | AC50 [8]: 20 µM (active) | AC50 [9]: 34.2 µM (active) | AC50 [10]: 20 µM (active) | AC50 [7]: 144 µM (active)
